TRHR enhancer – qHTS for Small Molecule Agonists and Allosteric Enhancers of Human TRH Receptor: Primary Screen for Enhancers. Thyrotropin-releasing hormone receptor (Homo sapiens), P34981. TRHR cells, fluo-8 calcium fluorescence, EC20 TRH enhancement. enhancement, % at 2 µM. actives 0.66% (n = 360,000); in the data active means enhancement above about 30%
Target sequence (P34981 whole entry, looked up): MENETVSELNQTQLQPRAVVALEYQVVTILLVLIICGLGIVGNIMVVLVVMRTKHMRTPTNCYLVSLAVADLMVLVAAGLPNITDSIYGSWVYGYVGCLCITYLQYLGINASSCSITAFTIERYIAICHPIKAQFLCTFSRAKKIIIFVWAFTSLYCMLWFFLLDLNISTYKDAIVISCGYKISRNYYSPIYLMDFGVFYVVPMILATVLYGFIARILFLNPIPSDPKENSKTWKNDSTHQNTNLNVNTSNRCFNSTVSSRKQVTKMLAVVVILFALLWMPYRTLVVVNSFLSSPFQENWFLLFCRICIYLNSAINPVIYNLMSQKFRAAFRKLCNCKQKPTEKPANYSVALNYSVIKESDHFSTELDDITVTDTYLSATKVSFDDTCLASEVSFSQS
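TRHR-expressing cells loaded with fluo-8 calcium dye were read kinetically (ex 480/em 530) during compound addition, then stimulated with an EC20 of TRH (10 nM final). Enhancement of the Gq-mediated intracellular calcium response was scored.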
TRHR agonist – qHTS for Small Molecule Agonists and Allosteric Enhancers of Human TRH Receptor: Primary Screen for Agonists; actives 0.18% (n = 360,000); TRHR cells, calcium flux fluo-8, FDSS agonist mode; Thyrotropin-releasing hormone receptor (Homo sapiens), P34981; activation, % at 2 µM
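Read-out: compound-evoked intracellular calcium rise in TRHR cells, fluo-8 dye, kinetic FDSS fluorescence at 1 s/cycle following a 10-cycle baseline. Cells cultured overnight before dye loading (30 min–1.5 h, RT).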
D1 antag – Antagonist of Human D 1 Dopamine Receptor: qHTS. D(1A) dopamine receptor (Homo sapiens), P21728. HEK293 TREx D1 cells, calcium flux, dopamine EC80; active compounds read low. activity change, negative = inhibition, % at 10 µM. actives 3.2% (n = 360,000). AID 504652, 2011; in the data active means activity change below about -30%
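Tetracycline-induced HEK293 Trex D1 cells, force-coupled to calcium, dye-loaded; compounds added and read 180 s, then EC80 dopamine added and calcium flux tracked kinetically another 180 s.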
Epigenetic derep – Quantitative High-Throughput Screen for Regulators of Epigenetic Control; actives 0.2% (n = 280,000); AID 1865, 2009; murine LDR cells, GFP reporter derepression, 30 h; Potency, µM (highest dose often 53.9 µM), usual class: activators; active means well fitted activation curve with a large enough effect; further: nearly all actives have a fitted effect of over 60% in size
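Reporter derepression read as number of fluorescent GFP-positive objects, 20-120 um in size, counted by laser-scanning cytometer. Mouse LDR line with an epigenetically silenced CMV-GFP locus; compound incubation 30 h, 37 C.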
D1 agonist – Allosteric Agonists of the Human D1 Dopamine Receptor: qHTS; D(1A) dopamine receptor (Homo sapiens), P21728; activation, % at 2 µM; HEK293 T-REx D1 cells, calcium flux, agonist mode; actives 1% (n = 360,000)
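Inducible HEK293 T-REx D1 cells, force-coupled to calcium signalling, were plated at 4000 cells/well with tetracycline and held overnight at 30 C. After no-wash calcium dye loading, compound-evoked calcium rise over 180 s flagged agonists.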
D1 potentiator – Potentiators of Human D1 Dopamine Receptor: qHTS | D(1A) dopamine receptor (Homo sapiens), P21728 | HEK293 TREx D1 cells, calcium flux, dopamine EC20 potentiation | potentiation, % at 10 µM | actives 0.036% (n = 360,000) | AID 504651, 2011; in the data active means potentiation above about 30%
Hits are given with their value; . = inactive; / = no result shown. This is a sample that favours compounds with a hit; in the whole collection about 4.6% have one here. Unless noted, no stated cut-off is given here; in the data, active means activation above about 30%; inactive means the rest.

SMILES | TRHR enhancer | TRHR agonist | D1 antag | Epigenetic derep | D1 agonist | D1 potentiator
COc1ccc(S(=O)(=O)N2CCCOC2CNC(=O)C(=O)NCc2ccco2)cc1C (centres undefined) | . | . | . | . | . | .
O=C(O)c1ccccc1C(=O)c1ccc(Br)s1 | . | . | -34.5 | . | . | .
Cc1ccc(NC(=O)c2cc(S(=O)(=O)N3CCc4ccccc43)cn2C)cc1C | . | . | -45.1 | / | . | .
Cc1nnc(N2CCN(c3cccc(C(F)(F)F)c3)CC2)c2c1nnn2Cc1ccccc1 | . | . | . | . | . | .
CCc1ccc(NS(=O)(=O)c2ccc(-c3cc(C)no3)cc2)cc1 | . | . | . | . | . | .
O=C(Cc1ccc(Cl)cc1Cl)NCc1cccnc1 | . | . | -41 | / | . | .
CCCOc1ccc(-c2nn(-c3ccccc3)cc2/C=C2\SC(N)=NC2=O)cc1C | . | . | -74.2 | . | . | .
CC1CCN(C2CCN(S(=O)(=O)c3ccc(F)cc3)CC2)CC1 | . | . | -33 | . | . | .
Cn1c(=O)c2cc(S(=O)(=O)N3CCOCC3)ccc2n(C)c1=O | . | . | -31 | . | . | .
COC(=O)c1ccc(N2CCOCC2)c(NC(=O)c2ccc3c(c2)OCO3)c1 | . | . | . | / | . | .
COc1cccc(CNC(=O)CC(c2ccc(C)cc2)N2Cc3ccccc3C2=O)c1 (centres undefined) | . | . | -32.1 | . | . | .
O=C(COC(=O)c1cc[n+]([O-])cc1)Nc1ccc(SC(F)F)cc1 | . | . | -33.8 | . | . | .
O=C(Nc1ccc(OC(F)(F)F)cc1)C1CCN(S(=O)(=O)c2ccc3[nH]c(=O)ccc3c2)CC1 | . | . | . | . | . | .
O=S(=O)(c1cccs1)N1CCC(Cc2ccccc2)CC1 | . | . | -42.4 | . | . | .
COc1ccccc1-c1ccc(=O)n(CC(=O)NC2CCc3ccccc32)n1 (centres undefined) | . | . | . | . | 88.2 | .
CCCCN(CCCC)CCCNC(=O)c1ccc2nc(N3CCCCC3)sc2c1 | . | . | . | . | . | .
O=C1c2ccccc2C(=O)N1CCN1CCCCC1 | . | . | . | . | . | .
COc1cccc(OCC(=O)NC2CC(=O)N(c3cccc(OC)c3)C2)c1 (centres undefined) | . | . | / | . | . | .
Cc1ccc(-c2cc(C(=O)Nc3cc(C)ccc3O)no2)cc1 | . | . | . | / | . | .
CCCn1ncc([C@@H]2C[C@H]3CN(Cc4cccc(Cl)c4)C(=O)[C@]34CCCN24)c1C | . | . | -31.0 | . | . | .
CC(C)Oc1ccc(CNS(=O)(=O)c2cnc(N)nc2)cc1 | . | . | . | . | . | .
COc1ccc2nc(C)cc(Nc3ccccc3O)c2c1 | . | . | -35 | . | . | .
CC1(C)O[C@H]2[C@@H](O1)[C@@H](C(=O)Nc1ccc(F)c(F)c1)O[C@@H]1OC(C)(C)O[C@@H]12 | . | . | . | . | . | .
O=C(Nc1cc(Cl)ccc1O)c1snnc1-c1ccccc1 | . | . | -39 | . | . | .
CC(C)NCCCOc1ccc(Cl)cc1Br | . | . | . | . | 47 | .

Compound activity (PubChem)
